This assay has as its target T1, Protein deacetylase HDAC6 (Homo sapiens) (UniProt Q9UBN7).
T1 sequence (whole entry): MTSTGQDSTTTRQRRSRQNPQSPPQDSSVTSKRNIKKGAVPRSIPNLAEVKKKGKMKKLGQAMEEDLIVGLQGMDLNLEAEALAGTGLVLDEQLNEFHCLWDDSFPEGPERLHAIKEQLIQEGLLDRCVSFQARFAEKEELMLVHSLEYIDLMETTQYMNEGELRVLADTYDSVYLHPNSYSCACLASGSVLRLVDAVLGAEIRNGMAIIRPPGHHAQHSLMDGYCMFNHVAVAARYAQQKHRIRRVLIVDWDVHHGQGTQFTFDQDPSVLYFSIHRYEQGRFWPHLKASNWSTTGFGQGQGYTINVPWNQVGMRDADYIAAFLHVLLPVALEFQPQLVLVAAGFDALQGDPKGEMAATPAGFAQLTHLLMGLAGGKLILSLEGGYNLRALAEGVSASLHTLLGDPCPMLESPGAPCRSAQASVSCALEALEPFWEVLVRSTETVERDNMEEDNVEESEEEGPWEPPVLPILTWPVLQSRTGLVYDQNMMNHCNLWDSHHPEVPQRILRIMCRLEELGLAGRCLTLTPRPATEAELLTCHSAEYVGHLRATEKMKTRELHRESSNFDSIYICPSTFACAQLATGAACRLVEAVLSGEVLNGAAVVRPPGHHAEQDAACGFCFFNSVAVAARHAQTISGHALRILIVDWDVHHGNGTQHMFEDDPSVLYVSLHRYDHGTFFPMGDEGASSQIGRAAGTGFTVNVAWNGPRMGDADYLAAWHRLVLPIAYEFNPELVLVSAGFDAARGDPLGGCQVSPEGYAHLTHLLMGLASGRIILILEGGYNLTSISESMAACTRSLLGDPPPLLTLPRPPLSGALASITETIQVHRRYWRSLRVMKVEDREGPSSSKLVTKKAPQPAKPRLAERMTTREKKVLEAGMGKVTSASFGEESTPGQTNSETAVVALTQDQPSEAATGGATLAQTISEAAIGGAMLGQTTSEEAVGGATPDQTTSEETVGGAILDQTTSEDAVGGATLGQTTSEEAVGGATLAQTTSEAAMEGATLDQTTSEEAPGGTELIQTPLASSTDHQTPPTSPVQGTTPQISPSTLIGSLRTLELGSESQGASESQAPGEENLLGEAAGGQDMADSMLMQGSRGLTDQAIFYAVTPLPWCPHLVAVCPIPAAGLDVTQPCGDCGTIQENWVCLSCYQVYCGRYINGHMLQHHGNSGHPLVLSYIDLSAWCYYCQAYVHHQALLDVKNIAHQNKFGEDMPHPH
Particulars: at 10 µM.

Screen size: about 5,600 compounds; about 150 (2.7%) showed an effect of 50% or more. The sample holds strong results, similar compounds and a random draw of the others, so the mix is not that of the screen.

The inhibition is the change of the read-out against control, counted positive when it falls.

On to `c1ccc(Cn2c(N3CCNCC3)nc3ccccc32)cc1`, for which the inhibition was -7.7%. As for `COC(=O)C1=C(C)NC(C)=C(C(=O)OC/C=C/c2ccccc2)C1c1cccc([N+](=O)[O-])c1` (stereo not drawn), the inhibition was -8.71%.

Turning to `COc1cc2nc(N3CCN(C(=O)COc4c(OC)cccc4C(C)C)CC3)nc(N)c2cc1OC`, the inhibition turned out to be 4.56%.

For the compound `C/N=c1/nc(-c2ccccc2)n(-c2ccccc2)s1`, the inhibition turned out to be 69.9%. Consider `C=C1CC/C=C(\C)CC[C@@H]2[C@@H]1CC2(C)C`, for which the inhibition was 2.39%. The result for `COc1ccc(-c2nc(N3CCOCC3)c3sc(CN(C)c4ncc(C(=O)NO)cn4)cc3n2)cn1` reads 97.1%. The result for `Nc1ccc(C(=O)O)c(O)c1` reads -3.77%; that for `CCCCOc1nc(N)c2c(n1)N(Cc1cccc(CN3CCCC3)c1)CC(=O)N2`, 3.13%; that for `Cc1nc2ccccc2c(-c2ccc3c4c(ccnc24)CCO3)c1[C@H](OC(C)(C)C)C(=O)O`, -1.87%. As to `COc1ccc(-n2c(SCc3nc(-c4ccc(C)cc4)no3)nnc2-c2ccncc2)cc1`, the inhibition was -7.03%. The result for `O=C(O)CCCc1ccccc1` reads -4.8%; that for `CSc1ccc([C@H]2CN3CCC[C@H]3c3ccccc32)cc1` (racemic), -1.09%. For the compound `Cc1cc(C(=O)N2Cc3cnn(C)c3Nc3ccccc32)ccc1CNC(=O)N1CCC[C@H]1C(=S)N1CCCN(C)CC1`, the inhibition worked out at -1.87%. The result for `O=C(Nc1cccc2c(=O)cc(-c3nnn[nH]3)oc12)c1ccc(OCCCCc2ccccc2)cc1` reads 2.83%. Then `O=C(O)COc1ccc(/C=C2\SC(=O)NC2=O)cc1`, with 95%. The result for `CC(=O)N(OCc1ccccc1)[C@@H]1c2cc(C#N)ccc2OC(C)(C)[C@H]1O` reads 0.48%; that for `Cn1cc(C2=C(c3cn(CCCSC(=N)N)c4ccccc34)C(=O)NC2=O)c2ccccc21`, -0.14%. Regarding `CC(=O)/N=c1/sc(S(N)(=O)=O)nn1C`, the inhibition is 0.67%.

As to `COc1ccc(/C=C/C(=O)O)cc1`, the inhibition worked out at -6.98%.

With `O=C(/C=C/c1ccc(O)c(O)c1)c1ccc(O)cc1O`, the inhibition was 99.2%. As to `C[C@H](NC(=O)Cc1cc(F)cc(F)c1)C(=O)N[C@H](C(=O)OC(C)(C)C)c1ccccc1`, the inhibition is -6.8%.

For `O=C(O)Cc1cccc2c(=O)cc(-c3ccccc3)oc12`, the inhibition is 2.51%.

For the compound `Cc1cccc(N2CC(CO)OC2=O)c1` (stereo not drawn), the inhibition was found to be -6.61%.

Regarding `CS(=O)(=O)Nc1ccc2oc3c(OC(F)F)ccc(C(=O)Nc4c(Cl)cncc4Cl)c3c2c1`, the inhibition came to -3.43%. Take `CCCCCCCCCCCCCCCCCCCCCC(=O)Nc1ccn([C@@H]2O[C@H](CO)[C@@H](O)[C@@H]2O)c(=O)n1`: the inhibition is -7.93%. The result for `Cn1c(-c2ccccc2)nnc1S(C)(=O)=O` reads -7.28%; that for `COc1ccc(-c2c(C)c(C(=O)NN3CCCCC3)nn2-c2ccc(Cl)cc2Cl)cc1`, 3.52%. Then `CC(C)Oc1ccc2c(=O)c3cc(C(=O)O)ccc3oc2c1`, with 76.3%; and `CC(=O)Oc1ccccc1C(=O)Nc1ccccc1`, with 24.1%; and `N#C/C(=C\c1ccc(O)c(O)c1)C(=O)NCCCCc1ccccc1`, with 1.74%.

On to `O=C(/C=C/c1ccccc1)NCCO`, for which the inhibition was 44.6%. The result for `Nc1ccc(S(=O)(=O)Nc2ccccn2)cc1` reads 2.21%; that for `COc1ccc([C@@H]2CC(=O)c3c(O)cc(O)cc3O2)cc1O`, 31.5%; that for `COc1ccc(CNC(=O)Nc2ncc([N+](=O)[O-])s2)cc1`, 64.8%. Consider `O=c1c(O)c(-c2ccc(O)cc2O)oc2cc(O)cc(O)c12`, for which the inhibition was 2.84%. For `Cc1ccccc1/N=N/c1ccc(/N=N/c2c(O)ccc3ccccc23)c(C)c1`, the inhibition was 0.88%. Turning to `COc1ccccc1N1CCN(CC(O)COc2cc(OC)c(OC)c(OC)c2)CC1` (stereo not drawn), the inhibition is -4.5%.

As for `FC(F)(F)c1cc(NC(=S)Nc2ccc(Br)cc2-c2nnn[nH]2)cc(C(F)(F)F)c1`, the inhibition came out at 67.5%.

For `O=C(/C=C/C=C/c1ccc2c(c1)OCO2)N1CCCCC1`, the inhibition was 61.2%. The result for `Cc1cc(C)c(N(Cc2ccccc2)S(=O)(=O)c2ccc(OCCNC(=O)c3cc4ccccc4o3)cc2)c(C(=O)NO)c1` reads -0.11%; that for `CNC(=O)O[C@H]1COc2ccc(N3CCN(C4COC4)CC3)cc2[C@@H]1NC(=O)c1ccc(F)cc1`, -3.83%.

Turning to `N=C(N)c1cc2ccc(OC(=O)c3cccs3)cc2s1`, the inhibition was found to be 98.3%. Regarding `CCNC(=O)NS(=O)(=O)c1sc(CC(C)C)cc1-c1ccc(Cn2c(-c3ccccc3)nc(OC)c2C=O)cc1`, the inhibition was -1.89%. Take `Cc1cc(O)c2c(=O)c3c(O)cc(O)c4c5c(O)cc(O)c6c(=O)c7c(O)cc(C)c8c1c2c(c34)c(c78)c65`: the inhibition is 22.2%.

Take `COc1ccc(-c2coc3cc(O)cc(O)c3c2=O)cc1`: the inhibition came out at 63.1%.

Turning to `CCCOCCn1c(=O)c(N2CCN(CCO)CC2)nc2cnc(-c3ccc(OC)nc3)cc21`, the inhibition was 2%. Turning to `CC(C)(CC(=O)N1CCCC1)NCC(=O)N1C[C@@H](F)C[C@H]1C#N`, the inhibition was 1.6%. The result for `CS(=O)(=O)N1CCN(Cc2cc3nc(-c4cccc5[nH]ncc45)nc(N4CCOCC4)c3s2)CC1` reads 3.78%; that for `CC[N+](CC)(CC)CCOc1ccc(/C=C/c2ccccc2)cc1`, -3.25%; that for `C=C1/C(=C\C=C2/CCC[C@]3(C)[C@@H]([C@H](C)OCCC(C)(C)O)CC[C@@H]23)C[C@@H](O)C[C@@H]1O`, 1.22%.

For the compound `CCCCCCCCCCCCCCCC(=O)OC[C@H](COP(=O)([O-])OCC[N+](C)(C)C)OC(=O)CCCCCCCCCCCCCCC`, the inhibition is -0.71%. `Cc1noc(C)c1-c1cc(O)cc(C(O)c2ccccc2)c1` (stereo not drawn): the inhibition was 2.55%. For `O=C(O)C(O)C(O)C(O)C(O)CO` (stereo not drawn), the inhibition is -3.09%.

The record behind these values is ChEMBL document CHEMBL4808148, “HDAC6 screening dataset using tau-based substrate in an enzymatic assay yields selective inhibitors and activators” (2021).
